A number with no mark means an inactive call.
Key:
Test in all cases: log2 ratio of Biotin-Ahx-Ub-VS probe labelling (fragment/DMSO); higher = less target engagement (more negative = stronger competition), active = hit call of the paper (q ≤ 0.05, log2 ratio ≤ -1)
Settings in all cases: compound concentration: 200 uM; treatment time: 3 h
USP19 = target: T1, USP19 (UniProt O94966)
T1 sequence (whole entry): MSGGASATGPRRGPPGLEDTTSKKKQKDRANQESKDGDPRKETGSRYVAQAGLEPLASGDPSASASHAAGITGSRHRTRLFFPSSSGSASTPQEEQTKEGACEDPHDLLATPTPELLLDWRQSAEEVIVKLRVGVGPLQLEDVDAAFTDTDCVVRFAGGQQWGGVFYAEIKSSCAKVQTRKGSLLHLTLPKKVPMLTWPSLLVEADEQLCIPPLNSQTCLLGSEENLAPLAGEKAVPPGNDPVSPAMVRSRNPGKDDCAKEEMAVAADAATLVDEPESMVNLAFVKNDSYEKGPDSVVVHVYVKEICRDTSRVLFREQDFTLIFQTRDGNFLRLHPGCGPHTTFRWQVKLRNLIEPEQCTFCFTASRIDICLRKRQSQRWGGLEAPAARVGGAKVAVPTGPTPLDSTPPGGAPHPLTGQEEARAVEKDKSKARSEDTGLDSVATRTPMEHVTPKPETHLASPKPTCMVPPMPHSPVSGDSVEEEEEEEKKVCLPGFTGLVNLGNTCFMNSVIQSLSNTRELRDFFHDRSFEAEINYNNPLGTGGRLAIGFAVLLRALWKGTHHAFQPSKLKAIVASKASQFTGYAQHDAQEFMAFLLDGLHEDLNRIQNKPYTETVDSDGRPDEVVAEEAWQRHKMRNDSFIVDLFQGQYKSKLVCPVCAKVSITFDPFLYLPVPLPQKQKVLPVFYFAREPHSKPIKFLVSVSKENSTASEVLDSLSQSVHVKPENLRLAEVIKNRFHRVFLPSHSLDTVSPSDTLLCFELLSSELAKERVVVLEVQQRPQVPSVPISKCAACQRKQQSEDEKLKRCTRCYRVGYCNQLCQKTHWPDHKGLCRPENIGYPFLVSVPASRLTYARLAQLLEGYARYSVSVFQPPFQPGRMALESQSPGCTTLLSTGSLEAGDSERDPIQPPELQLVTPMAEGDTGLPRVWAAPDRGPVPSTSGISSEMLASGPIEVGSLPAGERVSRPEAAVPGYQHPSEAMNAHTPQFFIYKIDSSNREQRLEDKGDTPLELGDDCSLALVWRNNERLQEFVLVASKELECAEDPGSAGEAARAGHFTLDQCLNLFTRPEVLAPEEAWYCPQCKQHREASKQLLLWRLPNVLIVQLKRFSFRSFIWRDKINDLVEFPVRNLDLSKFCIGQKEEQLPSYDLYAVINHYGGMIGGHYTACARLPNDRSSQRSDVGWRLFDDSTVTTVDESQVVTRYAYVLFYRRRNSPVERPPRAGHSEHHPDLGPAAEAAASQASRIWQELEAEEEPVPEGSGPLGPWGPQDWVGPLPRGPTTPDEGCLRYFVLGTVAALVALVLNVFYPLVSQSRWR
Procedure, shortened: (§1)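 Fragment (200 µM) or vehicle was incubated for 3 h with triplicate HEK293T lysate samples of 495 µg, which were then treated with Biotin-Ahx-Ub-VS at 0.5 µM final for 1 h. Labelled DUBs were enriched on NeutrAvidin, digested with LysC and trypsin, and analysed by diaPASEF LC-MS/MS. Values are average log2 fragment/vehicle ratios from an unpaired t-test on global-median-normalised Spectronaut label-free quantities, using proteins with ≥2 unique peptides.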

USP22 = target: T2, USP22 (UniProt Q9UPT9)
T2 sequence (whole entry): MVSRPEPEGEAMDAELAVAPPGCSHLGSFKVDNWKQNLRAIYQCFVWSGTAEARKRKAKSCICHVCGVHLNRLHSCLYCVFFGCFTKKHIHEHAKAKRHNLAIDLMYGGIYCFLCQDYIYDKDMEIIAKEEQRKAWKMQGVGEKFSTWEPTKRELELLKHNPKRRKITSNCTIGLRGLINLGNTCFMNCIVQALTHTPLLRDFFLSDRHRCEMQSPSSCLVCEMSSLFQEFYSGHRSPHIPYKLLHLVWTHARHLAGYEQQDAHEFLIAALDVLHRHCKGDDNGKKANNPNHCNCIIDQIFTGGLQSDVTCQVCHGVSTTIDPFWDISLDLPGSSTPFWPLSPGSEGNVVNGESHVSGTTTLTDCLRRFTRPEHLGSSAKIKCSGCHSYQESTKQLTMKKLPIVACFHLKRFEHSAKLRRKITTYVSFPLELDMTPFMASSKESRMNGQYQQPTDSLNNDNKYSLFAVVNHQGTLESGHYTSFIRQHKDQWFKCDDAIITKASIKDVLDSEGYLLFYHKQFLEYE
Procedure, shortened: as §1

USP24 = USP24 (UniProt Q9UPU5)
Sequence of USP24 (Q9UPU5 whole entry): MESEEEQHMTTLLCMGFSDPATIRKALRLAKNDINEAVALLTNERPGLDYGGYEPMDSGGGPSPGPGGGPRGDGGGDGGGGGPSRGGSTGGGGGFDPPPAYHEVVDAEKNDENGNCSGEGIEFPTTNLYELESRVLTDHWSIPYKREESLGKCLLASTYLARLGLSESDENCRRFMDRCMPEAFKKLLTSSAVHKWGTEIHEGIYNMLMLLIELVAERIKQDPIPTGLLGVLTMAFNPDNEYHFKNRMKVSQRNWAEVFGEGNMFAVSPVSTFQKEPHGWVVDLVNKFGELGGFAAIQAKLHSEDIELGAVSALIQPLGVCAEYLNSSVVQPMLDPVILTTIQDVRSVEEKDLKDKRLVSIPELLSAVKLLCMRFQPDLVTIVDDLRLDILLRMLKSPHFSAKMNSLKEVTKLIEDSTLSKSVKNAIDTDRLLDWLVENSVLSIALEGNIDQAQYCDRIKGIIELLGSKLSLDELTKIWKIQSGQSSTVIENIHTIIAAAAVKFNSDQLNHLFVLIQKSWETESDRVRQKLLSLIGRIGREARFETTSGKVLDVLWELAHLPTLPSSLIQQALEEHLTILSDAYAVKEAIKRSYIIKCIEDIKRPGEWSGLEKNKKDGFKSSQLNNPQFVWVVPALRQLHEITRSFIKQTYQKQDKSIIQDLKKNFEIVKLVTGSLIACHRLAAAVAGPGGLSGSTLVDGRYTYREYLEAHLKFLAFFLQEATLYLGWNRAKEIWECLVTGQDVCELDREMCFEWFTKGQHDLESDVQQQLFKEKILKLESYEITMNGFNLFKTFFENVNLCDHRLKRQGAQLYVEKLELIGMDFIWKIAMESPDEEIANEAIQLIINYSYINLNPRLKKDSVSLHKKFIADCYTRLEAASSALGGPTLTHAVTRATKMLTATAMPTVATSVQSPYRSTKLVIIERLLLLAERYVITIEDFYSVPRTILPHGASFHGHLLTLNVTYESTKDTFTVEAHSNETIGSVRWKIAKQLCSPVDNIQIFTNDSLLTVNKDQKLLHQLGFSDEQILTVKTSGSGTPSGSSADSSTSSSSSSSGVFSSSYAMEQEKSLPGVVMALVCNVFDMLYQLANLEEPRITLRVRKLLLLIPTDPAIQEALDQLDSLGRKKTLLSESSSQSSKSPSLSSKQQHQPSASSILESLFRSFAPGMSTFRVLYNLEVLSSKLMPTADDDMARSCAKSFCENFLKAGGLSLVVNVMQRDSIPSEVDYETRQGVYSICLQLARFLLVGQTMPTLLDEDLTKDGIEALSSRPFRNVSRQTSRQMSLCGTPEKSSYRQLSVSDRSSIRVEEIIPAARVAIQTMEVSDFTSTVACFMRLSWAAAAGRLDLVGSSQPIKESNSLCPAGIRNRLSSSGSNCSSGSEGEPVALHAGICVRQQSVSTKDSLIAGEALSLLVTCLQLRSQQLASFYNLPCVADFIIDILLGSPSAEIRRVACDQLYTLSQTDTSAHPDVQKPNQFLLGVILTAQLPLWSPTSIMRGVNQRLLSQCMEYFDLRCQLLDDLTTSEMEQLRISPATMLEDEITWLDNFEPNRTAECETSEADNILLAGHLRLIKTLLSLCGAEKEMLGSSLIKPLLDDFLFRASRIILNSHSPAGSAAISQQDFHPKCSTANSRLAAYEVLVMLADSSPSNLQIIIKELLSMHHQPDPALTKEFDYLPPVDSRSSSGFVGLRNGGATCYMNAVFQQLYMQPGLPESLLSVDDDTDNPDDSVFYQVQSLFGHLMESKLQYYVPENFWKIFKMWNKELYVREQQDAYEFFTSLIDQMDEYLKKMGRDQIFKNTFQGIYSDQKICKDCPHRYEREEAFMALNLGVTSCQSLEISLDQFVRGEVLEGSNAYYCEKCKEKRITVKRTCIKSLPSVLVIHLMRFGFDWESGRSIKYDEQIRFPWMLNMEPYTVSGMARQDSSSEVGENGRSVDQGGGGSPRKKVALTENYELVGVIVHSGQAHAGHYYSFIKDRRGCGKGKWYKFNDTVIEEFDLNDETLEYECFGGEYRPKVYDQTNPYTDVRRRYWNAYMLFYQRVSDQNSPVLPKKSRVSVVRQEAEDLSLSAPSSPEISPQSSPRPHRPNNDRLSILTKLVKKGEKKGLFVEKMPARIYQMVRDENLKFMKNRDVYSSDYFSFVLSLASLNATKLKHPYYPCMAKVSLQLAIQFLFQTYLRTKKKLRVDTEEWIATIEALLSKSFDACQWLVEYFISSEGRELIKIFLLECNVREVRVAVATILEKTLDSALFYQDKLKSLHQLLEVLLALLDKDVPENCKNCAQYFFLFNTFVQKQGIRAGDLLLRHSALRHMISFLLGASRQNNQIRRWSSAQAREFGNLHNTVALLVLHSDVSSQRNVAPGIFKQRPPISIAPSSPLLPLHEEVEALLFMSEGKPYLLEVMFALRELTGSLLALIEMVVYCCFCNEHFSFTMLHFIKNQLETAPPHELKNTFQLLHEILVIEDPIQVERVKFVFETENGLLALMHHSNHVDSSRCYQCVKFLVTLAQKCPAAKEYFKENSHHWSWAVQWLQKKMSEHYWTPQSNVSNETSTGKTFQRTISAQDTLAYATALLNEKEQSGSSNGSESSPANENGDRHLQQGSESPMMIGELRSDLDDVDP
Procedure, shortened: as §1

USP25 = target: T3, USP25 (UniProt Q9UHP3)
T3 sequence (whole entry): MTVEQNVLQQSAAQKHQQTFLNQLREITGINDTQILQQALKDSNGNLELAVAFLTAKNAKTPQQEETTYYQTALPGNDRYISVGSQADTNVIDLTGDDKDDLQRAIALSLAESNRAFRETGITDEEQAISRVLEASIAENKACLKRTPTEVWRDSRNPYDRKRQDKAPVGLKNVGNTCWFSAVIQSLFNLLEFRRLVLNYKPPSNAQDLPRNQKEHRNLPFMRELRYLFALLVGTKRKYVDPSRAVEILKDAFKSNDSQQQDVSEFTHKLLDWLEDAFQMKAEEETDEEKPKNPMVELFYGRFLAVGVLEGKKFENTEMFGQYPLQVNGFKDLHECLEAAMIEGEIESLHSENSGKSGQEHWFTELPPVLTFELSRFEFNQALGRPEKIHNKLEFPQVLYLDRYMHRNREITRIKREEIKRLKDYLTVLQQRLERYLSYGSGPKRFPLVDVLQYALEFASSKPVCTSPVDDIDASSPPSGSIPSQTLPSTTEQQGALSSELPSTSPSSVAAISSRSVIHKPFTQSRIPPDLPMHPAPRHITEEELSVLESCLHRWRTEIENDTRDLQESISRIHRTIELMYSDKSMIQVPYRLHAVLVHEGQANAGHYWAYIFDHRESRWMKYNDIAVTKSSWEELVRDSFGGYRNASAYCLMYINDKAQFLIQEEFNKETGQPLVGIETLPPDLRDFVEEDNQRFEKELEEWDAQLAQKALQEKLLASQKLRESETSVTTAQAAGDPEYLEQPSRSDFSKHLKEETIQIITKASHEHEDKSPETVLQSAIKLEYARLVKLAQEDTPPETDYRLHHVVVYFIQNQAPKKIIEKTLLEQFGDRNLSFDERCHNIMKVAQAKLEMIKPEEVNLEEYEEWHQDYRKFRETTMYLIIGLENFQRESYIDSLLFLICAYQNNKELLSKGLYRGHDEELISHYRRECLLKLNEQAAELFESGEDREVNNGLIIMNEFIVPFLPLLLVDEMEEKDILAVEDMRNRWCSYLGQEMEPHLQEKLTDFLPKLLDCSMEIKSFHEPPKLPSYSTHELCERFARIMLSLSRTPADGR
Procedure, shortened: as §1

USP28 = target: T4, USP28 (UniProt Q96RU2)
T4 sequence (whole entry): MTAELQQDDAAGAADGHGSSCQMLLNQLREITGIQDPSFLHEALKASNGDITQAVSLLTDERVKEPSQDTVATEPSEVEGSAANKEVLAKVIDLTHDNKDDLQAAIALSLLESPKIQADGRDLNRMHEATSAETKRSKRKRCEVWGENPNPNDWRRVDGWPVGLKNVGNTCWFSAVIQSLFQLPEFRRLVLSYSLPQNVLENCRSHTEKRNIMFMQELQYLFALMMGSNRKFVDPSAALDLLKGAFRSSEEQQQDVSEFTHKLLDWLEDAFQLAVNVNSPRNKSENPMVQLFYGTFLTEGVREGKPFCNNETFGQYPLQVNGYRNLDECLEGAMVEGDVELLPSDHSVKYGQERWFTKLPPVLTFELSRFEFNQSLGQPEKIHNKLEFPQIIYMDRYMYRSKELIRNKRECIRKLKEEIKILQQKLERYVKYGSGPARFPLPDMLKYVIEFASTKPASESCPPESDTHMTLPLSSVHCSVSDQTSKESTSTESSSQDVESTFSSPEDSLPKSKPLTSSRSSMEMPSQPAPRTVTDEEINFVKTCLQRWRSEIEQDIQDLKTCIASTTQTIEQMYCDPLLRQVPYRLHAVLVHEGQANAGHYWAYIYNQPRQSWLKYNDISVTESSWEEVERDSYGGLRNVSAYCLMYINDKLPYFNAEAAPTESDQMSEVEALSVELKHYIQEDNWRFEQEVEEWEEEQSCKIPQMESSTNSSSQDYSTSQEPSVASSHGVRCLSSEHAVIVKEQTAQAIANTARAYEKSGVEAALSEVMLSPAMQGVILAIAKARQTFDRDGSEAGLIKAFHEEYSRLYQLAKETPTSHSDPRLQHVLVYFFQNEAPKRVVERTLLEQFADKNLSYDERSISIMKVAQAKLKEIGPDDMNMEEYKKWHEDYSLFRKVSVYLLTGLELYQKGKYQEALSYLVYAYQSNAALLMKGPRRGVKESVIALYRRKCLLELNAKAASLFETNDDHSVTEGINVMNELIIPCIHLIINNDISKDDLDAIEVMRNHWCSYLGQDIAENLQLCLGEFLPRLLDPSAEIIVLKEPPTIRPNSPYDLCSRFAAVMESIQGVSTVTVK
Procedure, shortened: as §1

NS(=O)(=O)c1ccc(Cl)c(NC(=O)CCl)c1
log2 ratio of Biotin-Ahx-Ub-VS probe labelling (USP19): -0.307
log2 ratio of Biotin-Ahx-Ub-VS probe labelling (USP22): -0.46
log2 ratio of Biotin-Ahx-Ub-VS probe labelling (USP24): -0.149
log2 ratio of Biotin-Ahx-Ub-VS probe labelling (USP25): -1.57 (active)
log2 ratio of Biotin-Ahx-Ub-VS probe labelling (USP28): -1.42 (active)
